The values that follow come from PubChem BioAssay (EPA / NIEHS).

Results filed as inconclusive are left out. Activity calls are given as the source filed them. The calls were made as follows, unless noted: active = hit-call score of the fitted dose curve at least 0.9, where 1 is the maximum; inactive = score below 0.9.

A short description of test [1]: BSK_4H_Eotaxin3: BioMAP Diversity Plus: 4H Assay for Eotaxin 3 Biomarker Activity (AID 2283000).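 As to outcome: CCL26 protein level quantified by ELISA in parallel with SRB cytotoxicity check.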 The following applies: primary human endothelial cells (HUVEC); actives raise or lower the signal. In short, it runs like this:
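Readout is Eotaxin-3 (CCL26) level by ELISA in primary human umbilical vein endothelial cells harvested 24 h after chemical exposure; activity fitted in both directions against DMSO control.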

In test [2] the target is human Peroxisome Proliferator-activated Receptor alpha (PPARa), PPARA (gene 5465) (UniProt Q07869). Kind of test: ATG_PPARa_TRANS: Attagene TRANS-FACTORIAL HepG2 Assay for human Peroxisome Proliferator-activated Receptor alpha (PPARa) (AID 2283001; active = hit-call score of the fitted dose curve at least 0.9, where 1 is the maximum). In short, it runs like this: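 Reporter transcripts from GAL4-UAS units in transfected HepG2 were quantified 24 h after dosing. Detection used reverse transcription, PCR, fluorescent primer extension and capillary electrophoresis, with DMSO as baseline.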

Read-out in test [3]: Intercellular Adhesion Molecule 1 (ICAM1), ICAM1 (gene 3383)
Briefly: BSK_3C_ICAM1: BioMAP Diversity Plus: 3C Assay for Intercellular Adhesion Molecule 1 (ICAM1) Biomarker Activity (AID 2283003). To be noted: primary human endothelial cells (HUVEC); actives raise or lower the signal. In outline:
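Human vascular endothelial primary cells, 3C conditions, 24 h treatment. ICAM-1 by ELISA.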

For test [4], the target named is Retinoic acid receptor alpha (Homo sapiens) (UniProt P10276). Kind of test: ATG_RARa_TRANS: Attagene TRANS-FACTORIAL HepG2 Assay for human Retinoic Acid Receptor alpha (RARa) (AID 2283005; active = hit-call score of the fitted dose curve at least 0.9, where 1 is the maximum). In outline: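 Reporter transcripts, measured by RT-PCR with fluorescent labeling and capillary electrophoresis after 24 h dosing, reflect activity of an exogenous human RARa–GAL4 fusion in transiently transfected HepG2. Fitted for increase relative to DMSO.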

Test [5] is described as follows: BSK_3C_Proliferation: Cell Proliferation Assessment in the BioMAP Diversity Plus: 3C Assay (AID 2283006).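 As to AC50: potency may reflect either rise or fall in cell number versus DMSO.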 The following applies: primary human endothelial cells (HUVEC). In short, it runs like this: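 Proliferation of human vascular endothelial primary cells after 48 h dosing, quantified as SRB-stained protein at 560 nm relative to DMSO.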
Test [6] has as its target Peroxisome proliferator-activated receptor gamma (Homo sapiens) (UniProt P37231). Briefly: ATG_PPARg_TRANS: Attagene TRANS-FACTORIAL HepG2 Assay for human Peroxisome Proliferator-activated Receptor-gamma (PPARg) (AID 2283007; active = hit-call score of the fitted dose curve at least 0.9, where 1 is the maximum). In short, it runs like this:
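Endpoint reflects upward reporter mRNA change versus DMSO controls. Setup: transiently transfected HepG2, GAL4-UAS reporters driven by chimeric NR-Gal4, 24 h incubation, RT-PCR with capillary electrophoresis read-out.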

The target of test [7] is Retinoic acid receptor RXR-alpha (Homo sapiens) (UniProt P19793). Briefly: ATG_RXRa_TRANS: Attagene TRANS-FACTORIAL HepG2 Assay for human Retinoid X Receptor alpha (RXRa) (AID 2283012; active = hit-call score of the fitted dose curve at least 0.9, where 1 is the maximum). In short, it runs like this: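 Cells (HepG2) carried transiently transfected GAL4-responsive reporter units. Following a 24 h chemical incubation, reporter mRNA induction was read via RT-PCR fragment analysis; DMSO served as negative control and baseline.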

Read-out in test [8]: E-selectin (Homo sapiens) (UniProt P16581)
Briefly: BSK_3C_Eselectin: BioMAP Diversity Plus: 3C Assay for Eselectin Biomarker Activity (AID 2283015).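 As to outcome: cell surface E-selectin protein quantified by ELISA 24 h after dosing.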 The following applies: primary human endothelial cells (HUVEC); actives raise or lower the signal. In outline: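 HUVEC, 3C stimulation; compound exposure 24 h; E-selectin by ELISA; gain- or loss-of-signal fitted bidirectionally vs DMSO baseline.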

Read-out in test [9]: Interleukin-1 alpha (IL1a), IL1A (gene 3552)
Kind of test: BSK_BE3C_IL1a: BioMAP Diversity Plus: BE3C Assay for Interleukin-1 alpha (IL1a) Biomarker Activity (AID 2283016). To be noted: primary human bronchial epithelial cells; actives raise or lower the signal. In outline:
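Cultures of primary human bronchial epithelial cells receive test chemical. After 24 h, IL-1a is quantified by ELISA, while parallel wells are fixed in TCA and SRB-stained for total protein. Changes in either direction are fitted relative to DMSO.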

Read-out in test [10]: Monocyte Chemoattractant Protein-1 (MCP1), CCL2 (gene 6347)
Briefly: BSK_3C_MCP1: BioMAP Diversity Plus: 3C Assay for Monocyte Chemoattractant Protein-1 (MCP1) Biomarker Activity (AID 2283017). To be noted: primary human endothelial cells (HUVEC); actives raise or lower the signal. In short, it runs like this: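 HUVEC, 3C system; 24 h chemical exposure; MCP-1 by ELISA; bidirectional curve fit vs DMSO baseline.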

Read-out in test [11]: Monocyte Chemoattractant Protein-1 (MCP1), CCL2 (gene 6347)
Kind of test: BSK_4H_MCP1: BioMAP Diversity Plus: 4H Assay for Monocyte Chemoattractant Protein-1 (MCP1) Biomarker Activity (AID 2283018). To be noted: primary human endothelial cells (HUVEC); actives raise or lower the signal. In outline: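 Readout: MCP-1 ELISA on compound-treated HUVEC, sampled 24 h post-dosing. Baseline and negative control DMSO; bidirectional fit. Overt toxicity checked alongside by sulforhodamine B protein staining at time of biomarker measurement.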

Read-out in test [12]: Human Leukocyte Antigen - DR isotype (HLADR), HLA-DRA (gene 3122)
Briefly: BSK_3C_HLADR: BioMAP Diversity Plus: 3C Assay for Human Leukocyte Antigen - DR isotype (HLADR) Biomarker Activity (AID 2283019).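 As to outcome: ELISA of cell-surface HLA-DR on HUVEC 24 h after dosing.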 The following applies: primary human endothelial cells (HUVEC); actives raise or lower the signal. In short, it runs like this: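 HUVEC, 3C stimulation, 24 h post-dose; HLA-DR by ELISA; bidirectional curve fit vs DMSO baseline; gain or loss of signal scored.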

For test [13], the target named is Nuclear receptor subfamily 1 group I member 2 (Homo sapiens) (UniProt O75469). Briefly: ATG_PXR_TRANS: Attagene TRANS-FACTORIAL HepG2 Assay for human Pregnane X Receptor (PXR) (AID 2283008; active = hit-call score of the fitted dose curve at least 0.9, where 1 is the maximum). In short, it runs like this:
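Fluorescence intensity of FAM-labelled, HpaI-digested reporter amplicons, separated by capillary electrophoresis, quantifies induction. HepG2 cells with PXR-Gal4 trans-reporter system were exposed 24 h; DMSO defines baseline.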

Test [14] addresses human Retinoid X Receptor beta (RXRb), RXRB (gene 6257) (UniProt P28702). Kind of test: ATG_RXRb_TRANS: Attagene TRANS-FACTORIAL HepG2 Assay for human Retinoid X Receptor beta (RXRb) (AID 2283013; active = hit-call score of the fitted dose curve at least 0.9, where 1 is the maximum). In outline:
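Multiplexed TRANS reporter assay in HepG2; 24 h dosing; reporter mRNA by RT-PCR/CE fluorescence; gain-of-signal relative to DMSO.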

Test [15] deals with human Thyroid Receptor alpha (THRa1), THRA (gene 7067) (UniProt P10827). Briefly: ATG_THRa1_TRANS: Attagene TRANS-FACTORIAL HepG2 Assay for human Thyroid Receptor alpha (THRa1) (AID 2283014; active = hit-call score of the fitted dose curve at least 0.9, where 1 is the maximum). In short, it runs like this:
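Transient HepG2 transfection, NR-Gal4 chimera driving GAL4-UAS reporters; 24 h compound exposure; total RNA, oligo(dT) RT, PCR, fluorescent primer extension, capillary electrophoresis. Upward direction vs DMSO control.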

Test [16] addresses human Peroxisome Proliferator-activated Receptor delta (PPARd), PPARD (gene 5467) (UniProt Q03181). Briefly: ATG_PPARd_TRANS: Attagene TRANS-FACTORIAL HepG2 Assay for human Peroxisome Proliferator-activated Receptor delta (PPARd) (AID 2283002; active = hit-call score of the fitted dose curve at least 0.9, where 1 is the maximum). In outline: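 Cell-based TRANS reporter: HepG2, transient MRTU transfection, 24 h exposure. Readout = reporter mRNA (RT-PCR/CE, 6-FAM). Gain-of-signal fit vs DMSO control.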

Test [17] addresses human Retinoic Acid Receptor beta (RARb), RARB (gene 5915) (UniProt P10826). Briefly: ATG_RARb_TRANS: Attagene TRANS-FACTORIAL HepG2 Assay for human Retinoic Acid Receptor beta (AID 2283004; active = hit-call score of the fitted dose curve at least 0.9, where 1 is the maximum). In outline: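 Readout is reporter mRNA induction: RNA reverse-transcribed, PCR-amplified, FAM-labelled, HpaI-cut and resolved by capillary electrophoresis. Transiently transfected HepG2 cells carrying exogenous NR–Gal4 chimeras were dosed for 24 h; activity fitted upward relative to DMSO.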

Test [18] has as its target human RAR-related Orphan Receptor gamma (RORg), RORC (gene 6097) (UniProt P51449). Briefly: ATG_RORg_TRANS: Attagene TRANS-FACTORIAL HepG2 Assay for human RAR-related Orphan Receptor gamma (RORg) (AID 2283011; active = hit-call score of the fitted dose curve at least 0.9, where 1 is the maximum). In outline: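 Transient MRTU transfection of HepG2 (TRANS format, exogenous NR-Gal4 chimera). 24 h dosing. Total RNA → oligo(dT) RT → PCR → 6-FAM labelling → HpaI cut → CE. Gain vs DMSO.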

Test [19] has as its target human Retinoic Acid Receptor gamma (RARg), RARG (gene 5916) (UniProt P13631). Kind of test: ATG_RARg_TRANS: Attagene TRANS-FACTORIAL HepG2 Assay for human Retinoic Acid Receptor gamma (RARg) (AID 2283009; active = hit-call score of the fitted dose curve at least 0.9, where 1 is the maximum). In short, it runs like this:
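HepG2, RARg-GAL4 TRANS system, 24 h exposure; reporter mRNA by RT-PCR + CE fluorescence; increase over DMSO.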

For test [20], the target named is human RAR-related Orphan Receptor beta (RORb), RORB (gene 6096) (UniProt Q92753). Kind of test: ATG_RORb_TRANS: Attagene TRANS-FACTORIAL HepG2 Assay for human RAR-related Orphan Receptor beta (RORb) (AID 2283010; active = hit-call score of the fitted dose curve at least 0.9, where 1 is the maximum). In short, it runs like this: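 In this TRANS-format test, human HepG2 cells express chimeric NR-Gal4 fusion proteins driving GAL4-UAS reporters. After 24 h dosing, reporter transcripts are measured by fluorescent RT-PCR/capillary electrophoresis, with DMSO as negative control.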
Chain of human RAR-related Orphan Receptor beta (RORb), RORB (gene 6096) (Q92753 whole entry, looked up, the tested form may be a part): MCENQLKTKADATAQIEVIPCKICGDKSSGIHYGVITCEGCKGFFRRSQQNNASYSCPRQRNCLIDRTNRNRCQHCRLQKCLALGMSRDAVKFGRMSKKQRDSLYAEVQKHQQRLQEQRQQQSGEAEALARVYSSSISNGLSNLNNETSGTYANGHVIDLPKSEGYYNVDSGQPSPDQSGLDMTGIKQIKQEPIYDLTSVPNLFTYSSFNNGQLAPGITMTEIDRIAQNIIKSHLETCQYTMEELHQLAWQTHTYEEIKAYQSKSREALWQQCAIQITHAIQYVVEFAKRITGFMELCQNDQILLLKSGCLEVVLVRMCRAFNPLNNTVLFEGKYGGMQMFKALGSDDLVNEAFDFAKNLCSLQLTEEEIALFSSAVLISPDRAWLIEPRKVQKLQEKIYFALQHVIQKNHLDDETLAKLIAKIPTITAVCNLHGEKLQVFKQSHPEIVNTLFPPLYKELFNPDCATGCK

Chain of human RAR-related Orphan Receptor gamma (RORg), RORC (gene 6097) (P51449 whole entry, looked up, the tested form may be a part): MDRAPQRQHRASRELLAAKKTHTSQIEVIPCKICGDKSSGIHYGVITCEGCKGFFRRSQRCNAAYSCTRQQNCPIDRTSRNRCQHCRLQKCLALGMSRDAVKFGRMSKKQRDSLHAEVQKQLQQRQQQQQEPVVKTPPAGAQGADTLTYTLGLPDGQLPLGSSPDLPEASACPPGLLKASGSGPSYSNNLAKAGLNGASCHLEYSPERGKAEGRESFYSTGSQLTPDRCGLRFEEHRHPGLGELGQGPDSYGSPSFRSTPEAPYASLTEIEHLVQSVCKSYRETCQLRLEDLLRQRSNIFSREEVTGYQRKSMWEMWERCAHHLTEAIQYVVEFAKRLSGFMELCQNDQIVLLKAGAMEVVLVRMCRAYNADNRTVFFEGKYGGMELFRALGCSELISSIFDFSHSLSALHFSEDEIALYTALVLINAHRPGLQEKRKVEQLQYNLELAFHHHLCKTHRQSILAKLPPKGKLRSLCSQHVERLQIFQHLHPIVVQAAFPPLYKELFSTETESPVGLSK
Chain of Retinoic acid receptor RXR-alpha (Homo sapiens) (P19793 whole entry, looked up, the tested form may be a part): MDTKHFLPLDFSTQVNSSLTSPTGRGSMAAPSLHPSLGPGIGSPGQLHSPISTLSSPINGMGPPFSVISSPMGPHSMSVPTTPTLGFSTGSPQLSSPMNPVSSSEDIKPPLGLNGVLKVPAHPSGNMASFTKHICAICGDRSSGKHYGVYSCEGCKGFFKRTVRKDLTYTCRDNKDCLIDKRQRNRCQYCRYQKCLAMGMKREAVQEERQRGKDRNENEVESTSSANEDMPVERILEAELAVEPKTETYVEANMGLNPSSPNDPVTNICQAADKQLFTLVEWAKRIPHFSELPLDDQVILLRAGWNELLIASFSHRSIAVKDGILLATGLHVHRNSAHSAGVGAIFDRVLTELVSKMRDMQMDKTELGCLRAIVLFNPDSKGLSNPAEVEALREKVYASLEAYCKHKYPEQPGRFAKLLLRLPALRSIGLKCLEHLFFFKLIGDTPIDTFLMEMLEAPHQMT
Chain of E-selectin (Homo sapiens) (P16581 whole entry, looked up): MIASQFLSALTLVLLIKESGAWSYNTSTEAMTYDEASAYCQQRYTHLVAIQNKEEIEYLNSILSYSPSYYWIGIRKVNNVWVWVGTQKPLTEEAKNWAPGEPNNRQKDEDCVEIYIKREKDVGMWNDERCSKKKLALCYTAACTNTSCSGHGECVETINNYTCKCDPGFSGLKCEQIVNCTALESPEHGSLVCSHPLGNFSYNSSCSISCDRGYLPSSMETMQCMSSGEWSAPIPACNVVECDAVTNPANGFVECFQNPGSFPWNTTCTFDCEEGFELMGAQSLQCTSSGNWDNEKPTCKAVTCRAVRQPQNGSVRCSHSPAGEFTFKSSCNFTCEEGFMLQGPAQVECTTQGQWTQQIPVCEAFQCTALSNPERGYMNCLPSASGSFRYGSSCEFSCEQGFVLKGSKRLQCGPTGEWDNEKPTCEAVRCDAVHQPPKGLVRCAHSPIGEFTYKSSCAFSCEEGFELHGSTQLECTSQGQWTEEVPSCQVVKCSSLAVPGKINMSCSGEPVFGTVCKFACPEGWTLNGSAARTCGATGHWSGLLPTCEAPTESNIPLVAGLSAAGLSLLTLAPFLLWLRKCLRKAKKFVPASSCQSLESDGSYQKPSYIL
Chain of Peroxisome proliferator-activated receptor gamma (Homo sapiens) (P37231 whole entry, looked up, the tested form may be a part): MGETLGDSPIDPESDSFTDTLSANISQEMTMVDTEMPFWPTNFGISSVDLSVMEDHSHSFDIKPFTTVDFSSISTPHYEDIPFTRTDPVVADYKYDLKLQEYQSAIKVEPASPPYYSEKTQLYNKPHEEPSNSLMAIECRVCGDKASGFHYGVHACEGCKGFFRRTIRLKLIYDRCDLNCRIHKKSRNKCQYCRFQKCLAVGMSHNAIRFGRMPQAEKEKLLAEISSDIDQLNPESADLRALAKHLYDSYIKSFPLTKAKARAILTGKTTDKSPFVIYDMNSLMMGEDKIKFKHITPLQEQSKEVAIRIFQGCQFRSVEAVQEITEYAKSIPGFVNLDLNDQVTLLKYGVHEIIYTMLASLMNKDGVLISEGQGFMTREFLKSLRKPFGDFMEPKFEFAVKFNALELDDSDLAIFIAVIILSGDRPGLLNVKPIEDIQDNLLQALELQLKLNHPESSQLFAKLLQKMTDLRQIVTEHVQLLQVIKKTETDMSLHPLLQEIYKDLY
Chain of human Retinoid X Receptor beta (RXRb), RXRB (gene 6257) (P28702 whole entry, looked up): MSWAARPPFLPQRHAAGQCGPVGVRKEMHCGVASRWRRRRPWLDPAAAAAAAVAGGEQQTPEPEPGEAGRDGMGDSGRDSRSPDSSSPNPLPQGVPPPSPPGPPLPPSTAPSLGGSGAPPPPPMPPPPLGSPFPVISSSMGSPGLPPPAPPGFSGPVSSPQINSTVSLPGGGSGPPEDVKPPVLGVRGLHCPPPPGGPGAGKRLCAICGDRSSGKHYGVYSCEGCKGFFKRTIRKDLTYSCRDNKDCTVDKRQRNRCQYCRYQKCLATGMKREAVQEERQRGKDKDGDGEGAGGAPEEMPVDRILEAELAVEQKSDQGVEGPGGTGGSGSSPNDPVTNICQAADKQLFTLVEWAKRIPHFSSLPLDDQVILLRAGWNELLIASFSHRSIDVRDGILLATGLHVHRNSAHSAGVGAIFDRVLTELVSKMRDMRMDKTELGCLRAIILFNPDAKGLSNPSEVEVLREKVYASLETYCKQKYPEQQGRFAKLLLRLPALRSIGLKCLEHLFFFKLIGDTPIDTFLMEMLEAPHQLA
Chain of human Peroxisome Proliferator-activated Receptor delta (PPARd), PPARD (gene 5467) (Q03181 whole entry, looked up): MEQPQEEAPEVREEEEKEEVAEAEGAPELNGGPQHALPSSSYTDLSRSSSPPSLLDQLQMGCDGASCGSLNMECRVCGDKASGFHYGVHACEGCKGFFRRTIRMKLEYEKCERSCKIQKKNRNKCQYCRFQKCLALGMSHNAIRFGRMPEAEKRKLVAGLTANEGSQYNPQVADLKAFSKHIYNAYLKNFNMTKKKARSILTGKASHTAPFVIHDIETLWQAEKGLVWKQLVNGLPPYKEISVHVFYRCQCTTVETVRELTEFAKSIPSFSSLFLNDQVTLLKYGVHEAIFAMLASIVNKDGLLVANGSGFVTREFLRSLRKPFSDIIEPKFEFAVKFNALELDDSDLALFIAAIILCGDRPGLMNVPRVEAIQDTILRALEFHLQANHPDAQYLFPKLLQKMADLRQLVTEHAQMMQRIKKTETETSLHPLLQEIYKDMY
Chain of human Thyroid Receptor alpha (THRa1), THRA (gene 7067) (P10827 whole entry, looked up, the tested form may be a part): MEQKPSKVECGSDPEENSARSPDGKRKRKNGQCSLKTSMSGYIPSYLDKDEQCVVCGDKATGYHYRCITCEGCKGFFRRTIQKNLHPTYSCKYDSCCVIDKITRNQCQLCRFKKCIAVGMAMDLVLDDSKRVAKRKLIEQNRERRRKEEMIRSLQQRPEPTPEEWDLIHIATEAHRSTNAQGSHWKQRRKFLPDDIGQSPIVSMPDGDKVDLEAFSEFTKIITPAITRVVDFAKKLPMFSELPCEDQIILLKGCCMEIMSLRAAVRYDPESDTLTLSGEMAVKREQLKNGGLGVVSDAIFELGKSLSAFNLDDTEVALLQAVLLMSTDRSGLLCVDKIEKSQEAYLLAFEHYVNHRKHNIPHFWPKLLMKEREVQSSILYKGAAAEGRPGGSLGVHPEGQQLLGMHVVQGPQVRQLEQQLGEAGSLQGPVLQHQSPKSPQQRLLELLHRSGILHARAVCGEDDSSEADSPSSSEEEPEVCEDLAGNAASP
Chain of human Peroxisome Proliferator-activated Receptor alpha (PPARa), PPARA (gene 5465) (Q07869 whole entry, looked up, the tested form may be a part): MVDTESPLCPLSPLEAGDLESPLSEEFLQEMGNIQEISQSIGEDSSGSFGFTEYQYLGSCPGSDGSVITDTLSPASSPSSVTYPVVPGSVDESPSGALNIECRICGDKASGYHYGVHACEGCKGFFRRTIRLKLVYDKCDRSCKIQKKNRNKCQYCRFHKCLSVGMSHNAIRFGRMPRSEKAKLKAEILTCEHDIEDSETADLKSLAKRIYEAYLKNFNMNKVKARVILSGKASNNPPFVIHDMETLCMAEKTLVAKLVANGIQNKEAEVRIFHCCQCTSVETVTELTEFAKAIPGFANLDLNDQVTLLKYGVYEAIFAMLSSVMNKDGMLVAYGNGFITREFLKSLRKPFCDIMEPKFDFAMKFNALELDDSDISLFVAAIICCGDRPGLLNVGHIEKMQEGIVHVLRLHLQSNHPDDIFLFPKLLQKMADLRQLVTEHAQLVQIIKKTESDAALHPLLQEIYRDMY
Chain of human Retinoic Acid Receptor beta (RARb), RARB (gene 5915) (P10826 whole entry, looked up, the tested form may be a part): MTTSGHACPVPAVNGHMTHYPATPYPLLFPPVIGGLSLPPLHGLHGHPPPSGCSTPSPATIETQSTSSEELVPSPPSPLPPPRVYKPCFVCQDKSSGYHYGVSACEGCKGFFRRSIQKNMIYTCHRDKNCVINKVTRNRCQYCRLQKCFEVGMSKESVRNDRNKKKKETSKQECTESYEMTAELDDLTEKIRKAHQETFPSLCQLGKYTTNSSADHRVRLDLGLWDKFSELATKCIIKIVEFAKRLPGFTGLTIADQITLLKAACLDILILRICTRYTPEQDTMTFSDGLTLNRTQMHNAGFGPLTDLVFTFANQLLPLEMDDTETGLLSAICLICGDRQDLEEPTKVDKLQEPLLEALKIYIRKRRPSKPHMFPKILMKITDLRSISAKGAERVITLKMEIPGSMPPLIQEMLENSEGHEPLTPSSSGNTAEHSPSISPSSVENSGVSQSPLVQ

Turning to `O=S1OCC2C(CO1)C1(Cl)C(Cl)=C(Cl)C2(Cl)C1(Cl)Cl` (centres undefined), the AC50 in test [1] was 30.9 µM (active); in test [3], 33.9 µM (active); in test [5], 24.5 µM (active); in test [8], 34.5 µM (active); in test [9], 33.4 µM (active); in [10], 30.3 µM (active). The figures for the AC50 in [11] and in test [12] were 26 µM (active) and 30 µM (active), respectively. For the same compound, the result in [2], in [4], in [6] and in [7] was inactive.

With `CCOCN(C(=O)CCl)c1c(C)cccc1CC`, the AC50 was 35.3 µM (active) in test [1]; 15.5 µM (active) in [5]; 1.23 µM (active) in [6]; 15.7 µM (active) in test [8]; 20 µM (active) in test [11]; 20 µM (active) in test [12]. Moreover, the call in test [2], in test [3], in test [4], in [13], in test [14] and in test [15] was inactive. Besides, the outcome in test [9] and in test [10] was inactive.

In the case of `O=C(Nc1ccccc1)Nc1cnns1`, the result in test [1], in [16], in [3], in test [17], in [4] and in test [6] was inactive. For the same compound, the compound was classed as inactive in test [18], in [7], in [14], in test [8], in test [9] and in test [10]. Also, the outcome in [11] was inactive. For the same compound, the AC50 in [5] is 20 µM (active); in test [12], 36.1 µM (active).

Turning to `CCOC1Oc2ccc(OS(C)(=O)=O)cc2C1(C)C` (centres undefined), the outcome in test [1], in [16], in test [3], in test [17], in [4] and in [5] was inactive. The outcome in [6], in test [19], in test [18], in [7], in test [14] and in [15] was inactive. For the same compound, the outcome in test [8], in test [9] and in test [11] was inactive. Besides, the figures for the AC50 in test [10] and in [12] were 24.8 µM (active) and 23 µM (active), respectively.

Regarding `O=[N+]([O-])c1c(Cl)c(Cl)c(Cl)c(Cl)c1Cl`, the result in [1], in test [16], in [3], in [17], in [4] and in test [19] was inactive. Further, the call in [20], in test [18], in test [7], in test [14], in test [15] and in test [8] was inactive. The outcome in [9], in [10] and in test [11] was inactive. Also, the AC50 in test [5] is 30.1 µM (active); in test [6], 16.4 µM (active); in test [12], 36.9 µM (active).

`CNC(=O)/C=C(\C)OP(=O)(OC)OC`: the outcome in test [1], in test [2], in test [3], in test [5], in test [6] and in [20] was inactive. For the same compound, the compound was called inactive in test [7], in test [14], in test [8], in test [9], in test [10] and in [11]. In addition, in [12], the outcome was inactive.

Regarding `CN1CSC(=S)N(C)C1`, the AC50 was 20.9 µM (active) in test [1]; 26.6 µM (active) in [5]; 18.1 µM (active) in [8]; 31.2 µM (active) in test [10]; 19 µM (active) in [12]. For the same compound, the compound was called inactive in [2], in test [3], in test [17], in test [6], in test [20] and in test [18]. Besides, the call in [7], in [15], in [9] and in test [11] was inactive.

As a reminder, the AC50 is the concentration at which the activity in the assay is half-maximal.
